PINK1 expr mod: changes PINK1 expression; PINK1 immunofluorescence, high-content cytometry, 24 h; Potency, µM (top dose mostly 76.6 µM), inactives show top-dose activation (PINK1 increase), actives largely listed as activators; hit rate 0.2% among 410,000; active = well fitted activation curve with a large enough effect; inconclusive = small, poorly fitted or top-dose-only effect; cell line not stated here; also: % of control where 0% means no effect; nearly all actives have a fitted effect of over 65% in size
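Fluorescence from anti-PINK1 antibody, together with nuclear and cell stains, was scanned on a laser-scanning cytometer. Before staining, stable-line cells were incubated 24 hours with compounds at 5 concentrations; primary antibody 12 h at 10 degrees C.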
KB-V1 MDR tox: KB-V1 MDR subline cytotoxicity | Potency, µM (series often up to 46.1 µM), hits mostly cytotoxic | hit rate 3.4% among 400,000 | KB-V1 MDR cells viability, CellTiter-Glo, 72 h; also: % is scaled to controls: 0 for no effect and ±100 for the full control effect; nearly all actives have a fitted effect of over 60% in size
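Readout: CellTiter-Glo luminescence, 10 min after addition. Cells: KB-V1 MDR subline, 72 h at 37 degrees C with compound. Analysis: corrected, normalized data fitted to concentration-effect curves.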
SW480 rereplic: inducers of DNA re-replication in SW480 colon cancer cells | hit rate 1.8% among 340,000 | Potency, µM (series often up to 46.1 µM), for inactives: top-dose re-replication activation, most hits filed as activators | SW480 DNA re-replication, Hoechst DNA content imaging, 48 h; also: % of control where 0% means no effect; nearly all actives have a fitted effect of over 55% in size
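SW480 cells exposed to compounds for 48 hr at 37 C, 5% CO2, then Hoechst-stained 40 min. Nuclear DNA content imaged by fluorescence scanning (405 nm excitation, 500-530 nm emission); re-replication scored as increased high-intensity nuclei.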
PTAP TSG101 blk: blocks PTAP/TSG101 interaction to inhibit HIV-1 budding; Q99816; Fluorescence polarization, FITC-PTAP peptide / Tsg101 binding; Potency, µM (titrated, usually from 115 µM), for inactives: top-dose activity change, negative = inhibition, hits mostly inhibitors; 340,000 tested, under 10 active; active = well fitted inhibition curve with a large enough effect in the main read-out, with a control signal flat, not every such curve was filed as active; inconclusive = small, poorly fitted or top-dose-only effect, or effect the other way, or a change in a side signal; inactive = no such curve, though single readings can be large or run the other way; also: % of control where 0% means no effect
Target sequence (Q99816 whole entry, looked up): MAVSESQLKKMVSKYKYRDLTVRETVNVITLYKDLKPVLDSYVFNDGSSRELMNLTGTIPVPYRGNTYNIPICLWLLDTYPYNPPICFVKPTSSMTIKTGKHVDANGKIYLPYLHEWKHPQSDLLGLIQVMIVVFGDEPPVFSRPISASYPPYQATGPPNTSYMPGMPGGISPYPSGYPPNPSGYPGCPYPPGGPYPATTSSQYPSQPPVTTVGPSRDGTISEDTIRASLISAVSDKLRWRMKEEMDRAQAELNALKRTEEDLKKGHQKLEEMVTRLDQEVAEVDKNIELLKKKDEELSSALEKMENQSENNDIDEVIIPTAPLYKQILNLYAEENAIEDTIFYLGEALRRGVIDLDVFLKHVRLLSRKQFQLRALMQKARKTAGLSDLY
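Compounds were pin-transferred onto Tsg101 binding domain (10 uM final) in HEPES pH 7.5 buffer, then FITC-PTAP peptide was added at 50 nM final. After 20 min at RT, polarization reported peptide displacement across a qHTS concentration series.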
KB-3-1 tox: KB-3-1 parental cell cytotoxicity | Potency, µM (doses to about 46.1 µM), actives largely listed as cytotoxic | AID 1347075 | KB-3-1 viability, CellTiter-Glo ATP luminescence, 72 h | hit rate 1.4% among 400,000; also: % is scaled to controls: 0 for no effect and ±100 for the full control effect; nearly all actives have a fitted effect of over 60% in size
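Here the drug-naive KB-3-1 line serves as comparator for MDR sub-line selectivity; cells received compound titrations, 72 h at 37 °C, then CellTiter-Glo readout.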
MCF10A rereplic: DNA re-replication induction in MCF 10a cells; Potency, µM (series often up to 46.1 µM), without a hit: top-dose activity, positive = re-replication, most hits filed as activators; MCF 10A DNA re-replication, Hoechst nuclear intensity, 48 h; hit rate 2.9% among 350,000; also: % of control where 0% means no effect; nearly all actives have a fitted effect of over 50% in size
* hit, by the source's call; i = inactive; ? = inconclusive; . = no result given; [ ] = another dose, or the depositor's remark. Most compounds without a hit are left out; they make up all but 6.8% or so of the library. Unless noted, calls follow the shape of the dose curve; as a rule, active = well fitted curve in the direction sought with a large enough effect; inconclusive = small, poorly fitted or top-dose-only effect, or another doubt; inactive = no such curve, though single readings can be large; an effect the other way counts as inactive or inconclusive. Potency is read from the fitted curve at half-maximal effect.

SMILES | PINK1 expr mod | KB-V1 MDR tox | SW480 rereplic | PTAP TSG101 blk | KB-3-1 tox | MCF10A rereplic
O=C(c1nn2c(C(F)(F)F)cc(-c3ccco3)nc2c1Br)N1CCCc2ccccc21 | 2.3% | 23.1µM* | ? | -9.7% | ? | 9.2µM*
O=C(Nc1ccc(Oc2ccccc2)nc1)C1CCCCN1Cc1ccco1 (stereo not drawn) | 1.5% | ? | 2.91µM* | -7.6% | i | 1.84µM*
Cc1ccc(NC(=O)CCCOc2ccccc2)cc1S(=O)(=O)N1CCOCC1 | -0.5% | i | -13.5% | 3.0% | i | 1.5%
COCCNC(=O)COC(=O)/C=C/c1c(C)nn(Cc2ccc(Cl)cc2Cl)c1Cl | 3.8% | ? | -27.0% | -1.6% | ? | 12.6µM*
COc1ccccc1N1CCN(c2ncnc3c2nnn3C)CC1 | 0.0% | i | . | . | i | .
COC(=O)[C@@H]1C[C@]2(OC(=O)c3ccccc3)C=CC(=O)C[C@@H]2N1C(=O)OCc1ccccc1 | -0.8% | i | 20.6µM* | -2.6% | ? | 16.4µM*
COc1ccc(NS(=O)(=O)c2ccc(NC(=O)c3ccccn3)cc2)cc1 | 0.6% | i | -12.1% | -3.3% | i | 15.2%
O=C(NCCc1ccccc1)C(c1cccs1)N(C(=O)CCl)c1ccc(Cl)cc1 (stereo not drawn) | -2.1% | ? | 10µM* | 1.2% | ? | 11.6µM*
COc1cccc(Cn2c(CNS(=O)(=O)c3ccc(F)c(Cl)c3)nc3cccnc32)c1 | 0.5% | . | . | . | . | .
CCC(C(=O)N1CCN(c2ccccc2)CC1)n1nc(C)n2c(cc3sccc32)c1=O (stereo not drawn) | 0.9% | ? | . | . | 18.4µM* | .
CCOC(=O)c1c(NC(=O)c2ccco2)sc(C(=O)N2CCCC2)c1C | -1.4% | 2.31µM* | 4.0% | 0.4% | i | 22.7%
Cc1ccc(S(=O)(=O)N2CCC(n3c(C)nc4cccnc43)CC2)c(C)c1 | -0.2% | i | . | . | i | .
CCOc1ccccc1NC(=O)C1=C(C)Nc2ncnn2C1c1ccccn1 (stereo not drawn) | -5.3% | i | . | . | i | .
COc1ccc(NC(=S)NCCCc2ccccc2)cc1 | 1.5% | i | 18.4µM* | -0.6% | i | -0.7%
COc1ccccc1NC(=O)Cn1nnc(-c2ccccc2NC(=O)c2ccco2)n1 | 4.8% | ? | 29.8% | 5.7% | i | ?
CCOC(=O)c1c(C)oc2ccc(OCC(=O)C(C)(C)C)cc12 | 2.7% | i | -1.2%[9.22 µM] | -4.0% | i | -0.7%
COc1cccc(Oc2ccc(C(F)(F)F)cc2NC(=O)CN2C(=O)NC3(CCCC3)C2=O)c1 | ? | i | 57.2% | 1.4% | ? | 18.4µM*
O=C(NCC(c1ccco1)N1CCCC1)c1cc2cc(Cl)ccc2o1 (stereo not drawn) | -1.0% | 9.2µM* | 10.8% | -0.5% | i | ?
CCc1nc(SCc2nc3ccccc3[nH]2)c2oc3ccccc3c2n1 | 7.0%[38.3 µM] | 3.26µM* | 24.9% | -0.8% | i | ?
CN(C)S(=O)(=O)c1ccc(NC(=O)CSc2nc3ccccc3n2-c2ccccc2)cc1 | -2.0% | i | 1.1% | -6.0% | i | -1.1%
CCc1ccc2nc3nc(C)cc(C)c3c(N)c2c1 | . | 20.6µM* | 2.91µM* | -10.2% | i | -13.7%
COc1cccc(NC(=O)N2CCc3nc(Nc4cc(Cl)cc(Cl)c4)ncc3C2)c1 | 13.7% | i | . | . | ? | .
COC(=O)N1CCC[C@@]2(CCN(c3ncccn3)C2)C1 | 0.1% | . | . | . | . | .
O=C(Nc1ccc2ccccc2c1)Nc1nnc(C2CCCCC2)s1 | . | ? | . | . | i | .
N=C1C=CC(=C(c2ccc(N)cc2)c2ccc(N)cc2)C=C1 | ? | i | ? | 2.8% | 3.66µM* | ?
SMILES | PINK1 expr mod | KB-V1 MDR tox | SW480 rereplic | PTAP TSG101 blk | KB-3-1 tox | MCF10A rereplic
CC(C)c1nc(C(=O)N2CCOc3ccc(CN4CCN(c5ccccn5)CC4)cc3C2)cs1 | -0.9% | . | . | . | . | .
NC(=O)C1CCN(c2ncc(-c3ccc4c(c3)OCCO4)s2)CC1 | . | i | . | . | i | .
COc1ccccc1CN1CCC2(CC1)c1ccccc1[C@@H](NC(=O)c1ccco1)[C@@H]2OC | -0.6% | . | . | . | . | .
Cc1cccn2c(=O)c(C(=O)NCc3ccccc3Cl)c(O)nc12 | -0.2% | i | . | . | i | .
CN(C)CCCNc1ncnc2ccc(-c3ccc4c(c3)OCO4)cc12 | . | i | . | . | i | .
CCC/C(O)=C1\C(=O)CC(C)(C)CC1=Nc1ccc(OC)cc1OC | 9.1% | ? | 18.4µM* | -10.6% | ? | 20.6µM*
O=C(Nc1ccccc1)Nc1nc(-c2ccccc2)cs1 | 2.6% | i | 10.1% | -0.6% | i | -3.9%
CC(C)N(C(=O)Cn1c(-c2ccccc2Cl)nc2ccccc21)c1ccccc1 | -2.7% | 10.3µM* | -79.5% | 0.8% | i | -23.4%
COC(=O)CC1COc2ccccc2N1S(=O)(=O)c1ccc(OC)cc1 (stereo not drawn) | 9.5% | ? | ? | -1.1% | 18.4µM* | 14.6µM*
CC1(C)NC(=O)N(CCCCOc2ccc3ccccc3c2Cl)C1=O | ? | 20.6µM* | 4.1% | -6.0% | ? | ?
COc1ccccc1Oc1coc2cc(OC(=O)N3CCOCC3)ccc2c1=O | -18.1%[38.3 µM] | 23.1µM* | -6.1% | -2.0% | ? | 5.9%
CCn1ccc2cc(S(=O)(=O)N3CCCN(C(=O)NCC(=O)OC)CC3)ccc21 | -1.1% | i | . | . | i | .
CCC(=O)N1CCc2cc(Br)cc(S(=O)(=O)N3CCCC(C(=O)NCc4ccccc4)C3)c21 (stereo not drawn) | 0.7% | i | . | . | ? | .
COc1ccc(-n2ncc(C(=O)N3CCN(Cc4ccccc4)CC3)c2C2CCN(C(=O)OC(C)(C)C)CC2)cc1 | 0.6% | i | . | . | i | .
CCN(CC(O)CON=C1c2ccccc2-c2ccccc21)S(=O)(=O)c1ccc(Cl)cc1 (stereo not drawn) | ? | ? | 24.1% | -3.4% | ? | ?
O=C1C(=Cc2ccccc2Cl)CCc2ccccc21 | 1.7% | ? | . | . | 20.6µM* | .
COc1ccc(/C=C/C(=O)Nc2ccc(OC)nc2)cc1 | 0.9% | i | -0.4% | -0.6% | ? | 0.1%
CC(=O)c1c(C)oc2ccc(NS(=O)(=O)c3ccc(F)cc3C)cc12 | 9.4% | 10.3µM* | -3.8% | -6.5% | i | 7.3%
Cc1ccc(NC(=O)C2CCN(S(C)(=O)=O)CC2)c(C)c1 | 0.5% | i | -42.4% | -6.3% | i | 4.11µM*

Source: PubChem BioAssay
